Among the test systems are HCT-15 colon; HT29 colon; SNB-75 CNS; SNB-19 CNS; U251 CNS; PC-3 prostate; SK-MEL-5 melanoma; UACC-62 melanoma; LOX IMVI melanoma; SK-MEL-28 melanoma; SK-MEL-2 melanoma; EKVX NSCLC; SN12C renal; UO-31 renal; ACHN renal; CAKI-1 renal; A498 renal; CCRF-CEM leukemia; MOLT-4 leukemia; TK-10 renal.
Common to all, as to experiment: NCI-60 one-dose screen, 48 h (100 = growth as untreated, 0 = no growth, -100 = all killed)
Common to all, as to conditions: 10 µM unless noted

The structures appear in SMILES notation. This is part of a sample that, as a whole, favours compounds with a hit. Of some 83,000 tested, about 20% had one in any assay.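 Percent growth is the endpoint: 0 to 100 indicates growth inhibition (40 means 60% inhibition), 0 means no net growth, and negative values indicate cell death.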 Unmarked numbers belong to inactive results. Activity calls are given as the source filed them. The calls were made as follows: active = growth percent below 10; inactive = the rest.

On to `NS(=O)(=O)c1cc(C2(O)NC(=O)c3ccccc32)ccc1Cl` (configuration not stated), for which the growth in the experiment with HCT-15 colon was 104%; in the experiment with HT29 colon, 98.4%; in the experiment with SNB-75 CNS, 91.4%; in the experiment with SNB-19 CNS it was 104%; in the experiment on U251 CNS, 103%; in the experiment with PC-3 prostate, 91.7%. For the same compound, the growth in the experiment on SK-MEL-5 melanoma is 115%; in the experiment with UACC-62 melanoma, 103%; in the experiment on LOX IMVI melanoma, 98.8%; in the experiment on SK-MEL-28 melanoma, 116%; in the experiment on SK-MEL-2 melanoma, 113%; with EKVX NSCLC it was 108%. Besides, the growth was 101% in the experiment on SN12C renal; 76.4% in the experiment on UO-31 renal; 90.7% with ACHN renal; 93.9% with CAKI-1 renal; 129% with A498 renal; 98.9% in the experiment with CCRF-CEM leukemia. In the experiment with MOLT-4 leukemia, the growth was 93.6%.

Regarding `c1ccc(-c2oc(-c3ccccc3)c3ccccc23)cc1`, the growth in the experiment on HCT-15 colon is 108%; with HT29 colon, 118%; with SNB-75 CNS it was 110%; in the experiment on SNB-19 CNS it was 105%; with U251 CNS, 98.9%; with PC-3 prostate it was 82.8%. The growth is 104% in the experiment with SK-MEL-5 melanoma; 98.6% in the experiment on UACC-62 melanoma; 88.5% in the experiment with LOX IMVI melanoma; 125% with SK-MEL-28 melanoma; 104% in the experiment with SK-MEL-2 melanoma; 92.1% with EKVX NSCLC. Further, the growth was 104% in the experiment on SN12C renal; 110% in the experiment on UO-31 renal; 114% in the experiment with TK-10 renal; 104% in the experiment on ACHN renal; 74.7% with CAKI-1 renal; 85.5% in the experiment with CCRF-CEM leukemia. In addition, in the experiment with MOLT-4 leukemia, the growth was 95.7%.

Turning to `O=C(c1ccccc1)C(CN1CCCCC1)c1ccccc1` (configuration not stated), the growth in the experiment on HCT-15 colon is -22% (active); with HT29 colon it was -13.4% (active); in the experiment with SNB-75 CNS it was 63.4%; in the experiment on SNB-19 CNS, 78.5%; in the experiment with U251 CNS it was 15.9%; with PC-3 prostate, 49.8%. Also, the growth in the experiment with SK-MEL-5 melanoma was 58.8%; in the experiment with UACC-62 melanoma it was 25.8%; in the experiment with LOX IMVI melanoma, -94.9% (active); with SK-MEL-28 melanoma, 58.8%; in the experiment on SK-MEL-2 melanoma, 50.1%; in the experiment with EKVX NSCLC, 93.8%. Also, the growth in the experiment on SN12C renal is 26%; in the experiment with UO-31 renal, -36.3% (active); with TK-10 renal it was 10.9%; with ACHN renal, -12.5% (active); in the experiment on CAKI-1 renal, 1.39% (active); in the experiment on CCRF-CEM leukemia, -20.2% (active). Besides, the growth in the experiment on MOLT-4 leukemia is 0.0819% (active).

On to `O=C1NC(=O)/C(=C/c2ccc(Cl)cc2Cl)N1`, for which the growth is 103% with HCT-15 colon; 121% with HT29 colon; 83.7% in the experiment on SNB-75 CNS; 107% in the experiment with SNB-19 CNS; 102% in the experiment with U251 CNS; 96.5% with PC-3 prostate. Also, the growth in the experiment with SK-MEL-5 melanoma was 108%; in the experiment on UACC-62 melanoma it was 102%; in the experiment with LOX IMVI melanoma, 97.3%; in the experiment on SK-MEL-28 melanoma, 109%; in the experiment with SK-MEL-2 melanoma, 103%; in the experiment on EKVX NSCLC, 77.4%. The growth in the experiment with SN12C renal is 107%; in the experiment on UO-31 renal it was 80.7%; with TK-10 renal, 110%; in the experiment with ACHN renal, 109%; with CAKI-1 renal, 102%; in the experiment on CCRF-CEM leukemia, 92.3%. Further, the growth in the experiment with MOLT-4 leukemia is 94.5%.

`C[C@H]1O[C@@H](O[C@H]2[C@@H](O)C[C@H](O[C@H]3[C@@H](O)C[C@H](O[C@H]4CC[C@]5(C)C6CC[C@]7(C)[C@@H](C8=CC(=O)OC8)CC[C@]7(O)C6CC[C@@H]5C4)O[C@@H]3C)O[C@@H]2C)C[C@H](O)[C@@H]1O` (some centres not stated): the growth was -85.6% (active) in the experiment with HCT-15 colon; -89.8% (active) with HT29 colon; -80.8% (active) in the experiment with SNB-75 CNS; -100% (active) in the experiment with SNB-19 CNS; -100% (active) with U251 CNS; -24.1% (active) in the experiment on PC-3 prostate. Also, the growth in the experiment with SK-MEL-5 melanoma was -100% (active); in the experiment on UACC-62 melanoma it was -82.4% (active); with LOX IMVI melanoma, -100% (active); in the experiment with SK-MEL-28 melanoma it was -51.5% (active); in the experiment on SK-MEL-2 melanoma, -68.5% (active); in the experiment with EKVX NSCLC it was -98.4% (active). In addition, the growth with SN12C renal was -52.4% (active); in the experiment with UO-31 renal it was -90.4% (active); in the experiment on ACHN renal it was -68% (active); with CAKI-1 renal it was -92.6% (active); in the experiment with A498 renal, -28.5% (active); in the experiment on CCRF-CEM leukemia it was -58.6% (active). For the same compound, the growth with MOLT-4 leukemia is -36.9% (active).

Consider `NS(=O)(=O)c1cc2c(cc1Cl)NC=NS2(=O)=O`, for which the growth was 102% with HCT-15 colon; 94.7% with HT29 colon; 96.3% with SNB-75 CNS; 107% with SNB-19 CNS; 99.7% in the experiment with U251 CNS; 100% in the experiment on PC-3 prostate. The growth was 107% in the experiment with SK-MEL-5 melanoma; 103% in the experiment on UACC-62 melanoma; 99.6% with LOX IMVI melanoma; 108% in the experiment with SK-MEL-28 melanoma; 103% in the experiment with SK-MEL-2 melanoma; 107% with EKVX NSCLC. Moreover, the growth with SN12C renal is 100%; with UO-31 renal, 82.1%; with ACHN renal, 98.9%; with CAKI-1 renal, 96.3%; in the experiment with A498 renal, 110%; with CCRF-CEM leukemia, 97.6%. The growth in the experiment with MOLT-4 leukemia was 103%.

Take `O=C(O)CCC(=O)OC[C@@H](NC(=O)C(Cl)Cl)[C@H](O)c1ccc([N+](=O)[O-])cc1`: the growth in the experiment on HCT-15 colon was 93.9%; in the experiment on HT29 colon, 95.8%; with SNB-75 CNS, 88%; in the experiment on SNB-19 CNS it was 99.4%; with U251 CNS it was 99.3%; in the experiment on PC-3 prostate it was 87.5%. Moreover, the growth is 89.8% with SK-MEL-5 melanoma; 98% in the experiment with UACC-62 melanoma; 96.7% in the experiment on LOX IMVI melanoma; 106% with SK-MEL-28 melanoma; 105% in the experiment with SK-MEL-2 melanoma; 106% in the experiment on EKVX NSCLC. In addition, the growth in the experiment with SN12C renal is 92.9%; with UO-31 renal it was 72%; with ACHN renal it was 88.1%; in the experiment with CAKI-1 renal it was 89.6%; with A498 renal, 117%; in the experiment with CCRF-CEM leukemia, 89.7%. The growth in the experiment with MOLT-4 leukemia is 90.7%.

On to `C[C@]12CCC(=O)C=C1CCC1C2[C@@H](O)C[C@@]2(C)C1CC[C@]2(O)C(=O)COC(=O)CCC(=O)O` (some centres not stated), for which the growth with HCT-15 colon is 112%; in the experiment with HT29 colon, 107%; in the experiment with SNB-75 CNS, 123%; with SNB-19 CNS it was 104%; in the experiment on U251 CNS, 105%; in the experiment on PC-3 prostate, 93.2%. Further, the growth in the experiment on SK-MEL-5 melanoma was 98.6%; in the experiment on UACC-62 melanoma, 106%; in the experiment on LOX IMVI melanoma, 98.5%; in the experiment on SK-MEL-28 melanoma, 108%; with SK-MEL-2 melanoma it was 123%; in the experiment with EKVX NSCLC, 78.7%. The growth in the experiment with SN12C renal is 57.2%; in the experiment with UO-31 renal, 84.1%; with ACHN renal, 102%; with CAKI-1 renal, 81.1%; with A498 renal, 118%; in the experiment on CCRF-CEM leukemia, 64.9%. Moreover, the growth in the experiment on MOLT-4 leukemia was 115%.

(Values after PubChem BioAssay (NCI).)
